Screening data as filed in PubChem.
HT1080 IDH1KD tx: qHTS for induction of synthetic lethality in tumor cells producing 2HG: qHTS for the HT-1080-IDH1KD cell line; hit rate 2% among 360,000; Potency, µM (top dose mostly 46.1 µM), for inactives: top-dose activity, negative = toxicity, most hits filed as cytotoxic; HT-1080 IDH1 knockdown viability, ATP luminescence, 48 h; AID 686971, 2013;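 further: potency means the concentration at half of the fitted maximal effect; 0% = DMSO wells and -100% = cell-free medium wells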
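Knockdown cells (IDH1KD HT-1080) received compounds 2 h after plating at 750 cells/well and were kept 48 h at 37 °C in 5% FBS RPMI. A CellTiter-Glo luminescence read gave % activity for curve fitting.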
uPA surface inh: qHTS for Inhibitors of Cell Surface uPA Generation; cell surface uPA generation assay, qHTS; Potency, µM (top dose mostly 38.3 µM), inactives show top-dose activity change, negative = inhibition, actives largely listed as inhibitors; hit rate 0.31% among 330,000; AID 540303, 2011; active means well fitted inhibition curve with a large enough effect; inconclusive means small, poorly fitted or top-dose-only effect; inactive means no such curve, though single readings can be large or run the other way; tested in mouse RAW 264.7 cells; further: potency means the concentration at half of the fitted maximal effect; nearly all actives have a fitted effect of over 55% in size
DT40 TDP1 CPT: qHTS for Inhibitors of human tyrosyl-DNA phosphodiesterase 1 (TDP1): qHTS in cells in presence of CPT; AID 686979, 2013; Potency, µM (series often up to 46.2 µM), for inactives: top-dose activity change, negative = growth inhibition, usual class: inhibitors; chicken DT40 Tdp1-/-;hTDP1 cells + 20 nM CPT, ATP luminescence, 48 h; hit rate 12% among 420,000; further: potency means the concentration at half of the fitted maximal effect; nearly all actives have a fitted effect of over 55% in size
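Chicken DT40 Tdp1-/- cells complemented with human TDP1, 400 cells/well, exposed to compounds plus 20 nM camptothecin for at least 48 h at 37 C; viability read as ATP content by CellTiter-Glo luminescence.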
TDP1 cell noCPT: qHTS for Inhibitors of human tyrosyl-DNA phosphodiesterase 1 (TDP1): qHTS in cells in absence of CPT; AID 686978, 2013; Potency, µM (top dose mostly 46.2 µM), for the others: at the top dose activity change, negative = growth inhibition, usual class: inhibitors; hit rate 15% among 420,000; DT40 Tdp1-/- hTDP1 cells, no CPT, ATP luminescence, 48 h; further: potency means the concentration at half of the fitted maximal effect; nearly all actives have a fitted effect of over 55% in size
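Chicken DT40 Tdp1-/- cells stably complemented with human TDP1 were seeded at 400 cells/well with DMSO in place of 20 nM camptothecin. After compound pinning, cells grew at least 48 hr at 37 °C; viability read by CellTiter-Glo luminescence.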
IL-1B inflam inh: qHTS for Inhibitors of Inflammasome Signaling: IL-1-beta AlphaLISA Primary Screen; THP-1 LPS/ATP IL-1B secretion, AlphaLISA, 16 h; active compounds read low; activity change, % at 57.5 µM; hit rate 4.7% among 360,000; AID 743279, 2014; in the data active means activity change below about -50%; inconclusive means mostly about -30% to -49%
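THP-1 cells pretreated 1 hr with compounds (up to 57.5 uM final), then stimulated with LPS (250 ng/mL final) plus ATP (1.25 mM final); secreted IL-1B measured by AlphaLISA after 16 hr, decreased signal indicating inhibition.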
HT1080NT lethal: qHTS for induction of synthetic lethality in tumor cells producing 2HG: qHTS for the HT-1080-NT fibrosarcoma cell line. HT-1080-NT fibrosarcoma viability, CellTiter-Glo ATP luminescence, 48 h. Potency, µM (highest dose often 46.1 µM), for inactives: at the top dose activity, negative = less viability, usual class: cytotoxic. hit rate 1.6% among 360,000;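 further: NT is the 2HG producing partner of a matched IDH1 knockdown line; potency means the concentration at half of the fitted maximal effect; 0% = DMSO-treated cells and -100% = media-only wells without cells; nearly all actives have a fitted effect of over 55% in size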
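HT-1080-NT; 750 cells/well; 5% FBS RPMI; 48 h compound, 37 degrees C; CellTiter-Glo luminescence; curve fitting and curve-class assignment.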
Starred values were filed as active, the others as inactive; ? = inconclusive; · = no result given; [ ] = remark or other dose. An excerpt weighted towards active compounds, which were near 19% of everything screened. Unless noted, the call rests on the fitted dose curve; in most records, active means well fitted curve in the direction sought with a large enough effect; inconclusive means small, poorly fitted or top-dose-only effect, or another doubt; inactive means no such curve, though single readings can be large; an effect the other way counts as inactive or inconclusive. Unless noted, on the % scale 0 is the no-effect control and ±100 the full control effect.

SMILES | HT1080 IDH1KD tx | uPA surface inh | DT40 TDP1 CPT | TDP1 cell noCPT | IL-1B inflam inh | HT1080NT lethal
CSc1cccc(NC(=O)CN(C)S(=O)(=O)c2ccc(C)cc2)c1 | -1.8% | 3.3% | ? | 16.4µM* | -10.7 | -10.7%
COc1ccc(-c2noc(CCC(=O)NCc3cc(Br)ccc3OC)n2)cc1 | -6.8% | 1.3% | ? | 18.4µM* | -89.6* | -9.7%
Cc1ccc(NCC(=O)N/N=C\c2cccc(O)c2)cc1 | -3.8% | 10.5% | -17.0% | -2.0% | -12.3 | 0.5%
O=C(CO/N=C/c1ccc(OC(F)F)cc1)NC1CCCCC1 | 1.2% | -9.8% | ? | -27.7% | -6.4 | 4.4%
Brc1cc2ccccc2[n+](Cc2ccccc2)c1 | ? | ? | ? | 11.6µM* | 17.2 | ?
CC(C)c1ccc2[nH]c(O)c(N=NC(=O)c3cccc(S(=O)(=O)Nc4ccccc4Cl)c3)c2c1 | 7.7% | 4.9% | -3.7% | 3.3% | 31.3 | 12.8%
Cc1ccc(F)c(S(=O)(=O)NC(=O)C2(C)CCN2C(=O)C/C=C/c2ccccc2)c1 (stereo not drawn) | 0.4% | · | -9.1% | 6.1% | 35.5 | 2.1%
Cc1ccccc1NS(=O)(=O)c1ccc(C(=O)NCCCN2CCCC2=O)cc1 | 13.5% | -3.4% | -9.7% | ? | 17.6 | 1.1%
CCc1nc2ccc(C(=O)N3CCN(c4ccccc4)CC3)cn2c1N(CCC(C)C)CCN(C)C | ? | · | ? | ? | -23.8 | ?
Cc1ccc(S(=O)(=O)/N=C(\CCl)N2CCOCC2)cc1 | ? | -9.9% | 14.6µM* | 16.4µM* | -51.5* | -17.9%
Cc1cc(C)nc(SCC(=O)Nc2ccc(S(=O)(=O)N3CCCCC3)cc2)n1 | -4.1% | 1.5% | ? | ? | -3.6 | 0.5%
COc1ccccc1NC(=S)N=Nc1c(O)[nH]c2ccc(Br)cc12 | -21.1% | ? | 2.59µM* | 1.46µM* | 0.0 | 7.7%
CC(C)C[C@H](NC(=O)C1CC(=O)N(c2ccc3c(c2)OCO3)C1)C(=O)NC1CCCCC1 (stereo partly drawn) | 8.1% | 11.9% | -2.1% | 14.4% | -7.1 | 21.2%
Cc1ccc(C)c(S(=O)(=O)NCC(c2ccco2)S(=O)(=O)c2ccc(F)cc2)c1 (stereo not drawn) | · | · | 1.3µM* | 1.16µM* | · | ·
CC1(Cc2cc(Cl)ccc2C(F)(F)F)C(=O)Nc2ccc(OC(F)(F)F)cc21 (stereo not drawn) | 20.6µM* | · | 23.1µM* | 13µM* | -13.5 | ?
Cc1cccc(OCCn2c(NC(=O)c3ccco3)nc3ccccc32)c1 | -27.6% | -6.0% | 25.9µM* | ? | 13.4 | -17.7%
COCCNC(=O)C1CCCN(C(=O)c2cc(C)n(C(C)(C)C)n2)CC1 (stereo not drawn) | 14.2% | · | 10.4% | 2.3% | 15.5 | -1.2%
CN1C2CCC1/C(=C\c1ccccc1F)C(=O)/C2=C/c1ccccc1F | 11.6µM* | -7.7% | ? | ? | -100.8* | ?
NC(=O)Cc1nc(-c2ccc([N+](=O)[O-])cc2)cs1 | 0.8% | 7.1% | 10.3µM* | ? | 20.6 | 1.1%
CCn1cc(C(=O)N[C@@H](CCSC)C(=O)NCCCOC)c(=O)c2cc3c(cc21)OCO3 | 0.0% | 2.1% | -0.9% | 1.5% | 9.8 | 2.4%
Cc1cc(C)cc(NS(=O)(=O)c2ccc(NC(=O)c3ccccc3C(=O)O)cc2)c1 | 5.4% | 0.5% | 2.3% | -0.1% | 0.0 | 1.7%
COc1ccc(N=C(c2ccccc2)c2c(C)[nH]n(-c3ccccc3)c2=O)c(OC)c1 | -11.1% | 1.4% | ? | 18.4µM* | ? | 0.6%
O=C(Cc1ccc(-c2ccccc2)cc1)OCC(=O)N1CCCC1=O | 13.5% | 4.3% | 5.1% | 4.1% | -19.9 | -2.7%
O=[N+]([O-])/C(C(=C(Cl)Cl)N1CCN(Cc2ccccc2)CC1)=C1\NCCN1Cc1ccc(Cl)nc1 | -6.4% | -5.4% | ? | 14.6µM* | ? | -11.5%
CCOc1ccc2nc(SCC(=O)NC3CCCCC3)[nH]c2c1 | -17.1% | -5.1% | -25.8% | ? | -16.3 | -4.3%
SMILES | HT1080 IDH1KD tx | uPA surface inh | DT40 TDP1 CPT | TDP1 cell noCPT | IL-1B inflam inh | HT1080NT lethal
Cc1ccc(NC(=O)OC(C)N2CCCCC2)cc1NC(=O)OC(C)N1CCCCC1 (stereo not drawn) | -10.5% | 12.4% | -9.9% | ? | ? | -13.1%
CCOC(=O)Cc1ccc(NC(=O)n2ncc3cc(Cl)ccc32)cc1 | · | · | -0.8% | 6.3% | · | ·
Cc1ccc2cc3cc(C(=O)NCCN4CCOCC4)oc3nc2c1 | -4.8% | -6.3% | -26.2% | ? | -6.7 | -2.3%
Cc1c(C(=O)N2CCCC2)oc2c1-c1nn(CC(=O)NC(C)c3ccccc3)cc1CC2 (stereo not drawn) | · | · | ? | 23.1µM* | · | ·
O=C(NCCc1ccc(Cl)cc1)c1ccc(CS(=O)(=O)Cc2ccccc2F)o1 | · | · | ? | 20.6µM* | · | ·
O=C(Nc1c2c(nn1-c1ccccc1)CS(=O)(=O)C2)C1CC1 | 6.1% | · | -2.2% | -5.8% | -2.7 | 3.3%
Cc1ccc(S(=O)(=O)CS(=O)(=O)c2ccc(C)cc2)cc1 | ? | 8.8% | -20.1% | -20.4% | -5.2 | 8.4%
CCc1c(C)nc(SCc2ccccn2)[nH]c1=O | 5.6% | -14.3% | -2.7% | -8.0% | 34.7 | 7.3%
N=C1C(c2nc3ccccc3[nH]2)=C(O)CN1c1ccccc1 | -27.7% | -11.4% | ? | 23.1µM* | 78.0 | -8.2%
O=C(Cn1c(=O)oc2cc(S(=O)(=O)NCc3ccccc3)ccc21)N(CCO)Cc1ccccc1 | · | · | ? | 14.6µM* | · | ·
CC1CCCN(Cc2c(O)ccc3c(=O)c(-c4ccc(Cl)cc4)c(C(F)(F)F)oc23)C1 (stereo not drawn) | · | · | 3.6% | -3.1% | · | ·
